Compounds without any hit were thinned out: in the full panel of roughly 79,000, 15% have a hit. Activity calls are given as the source filed them. Rule as the data show it: active = growth inhibition above about 70%; inactive = the rest.
Experiments:
[1] = NCI Yeast Anticancer Drug Screen. Data for the rad52 strain (AID 147);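 also: 0% = growth of vehicle-treated control cultures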; settings: S. cerevisiae rad52 mutant growth inhibition, active compounds read high
Summary of the method: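 Screen used a yeast mutant impaired in DNA repair. After compound exposure, growth was measured. Values reflect inhibition compared with vehicle-treated cells.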

[2] = NCI Yeast Anticancer Drug Screen. Data for the wt1 strain (AID 149);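 also: 0% = growth of vehicle-treated wt1 cultures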; settings: S. cerevisiae wt1 strain (SPY 50644) growth inhibition, active compounds read high
Summary of the method: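 Readout: yeast growth inhibition, normalised to vehicle controls, in the wt1 strain exposed to test compounds.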

[3] = NCI Yeast Anticancer Drug Screen. Data for the rad50EPP+ strain (AID 151);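 also: 0% = growth of vehicle-treated control cultures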; settings: S. cerevisiae rad50 mutant strain, active compounds read high
Summary of the method: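 Exposing the rad50EPP+ strain to each compound, growth was compared with vehicle-only cultures to give inhibition.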

[4] = NCI Yeast Anticancer Drug Screen. Data for the mgt1 strain (AID 153); settings: S. cerevisiae mgt1 mutant growth inhibition, active compounds read high
Summary of the method: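 Genetically defined yeast (mgt1) treated with compound; inhibition of growth expressed against vehicle-treated controls.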

[5] = NCI Yeast Anticancer Drug Screen. Data for the rad50 strain (AID 155);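 also: 0% = growth of vehicle-only cultures of the same strain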; settings: S. cerevisiae rad50 strain growth inhibition, active compounds read high
Summary of the method: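 Compounds were tested on a yeast strain with an engineered DNA damage repair alteration; the reported value is growth inhibition normalised to vehicle treatment.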

[6] = NCI Yeast Anticancer Drug Screen. Data for the mec2-1 strain (AID 157); settings: S. cerevisiae mec2-1 strain, active compounds read high
Summary of the method: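 Readout is yeast growth inhibition, normalised to vehicle-treated controls, in the mec2-1 strain exposed to compound.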

[7] = NCI Yeast Anticancer Drug Screen. Data for the rad14 strain (AID 159);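 also: 0% = growth of vehicle-treated control cultures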; settings: S. cerevisiae rad14 strain growth inhibition, active compounds read high
Summary of the method: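 Compound-treated yeast with a defined DNA-repair lesion; growth inhibition normalised to vehicle-treated cultures.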

[8] = NCI Yeast Anticancer Drug Screen. Data for the sgs1 mgt1 strain (AID 161);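 also: 0% = growth of cultures given vehicle only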; settings: S. cerevisiae sgs1 mgt1 strain, active compounds read high
Summary of the method: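 Growth of a repair-deficient yeast mutant was monitored after compound treatment and expressed as inhibition relative to vehicle-treated cultures.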

[9] = NCI Yeast Anticancer Drug Screen. Data for the CLN2oe strain (AID 163);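 also: 0% = growth of vehicle-only control cultures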; settings: S. cerevisiae CLN2oe strain, active compounds read high
Summary of the method: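 Values reflect how much compound exposure reduced yeast growth, referenced to vehicle-exposed cells. Assay organism is a strain with a defined genetic change affecting cell-cycle control.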

[10] = NCI Yeast Anticancer Drug Screen. Data for the cln2 rad14 strain (AID 165);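 also: 0% = growth equal to vehicle treated cultures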; settings: S. cerevisiae cln2 rad14 strain, active compounds read high
Summary of the method: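 Relative to vehicle controls, growth inhibition of compound-treated cln2 rad14 yeast was recorded.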

[11] = NCI Yeast Anticancer Drug Screen. Data for the bub3 strain (AID 167); settings: S. cerevisiae bub3 mutant strain, active compounds read high
Summary of the method: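 Growth of a checkpoint-deficient yeast mutant is measured after compound exposure. Values represent inhibition relative to vehicle.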

[12] = NCI Yeast Anticancer Drug Screen. Data for the wt2 strain (AID 169);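 also: 0% = growth of vehicle-treated yeast cultures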; settings: S. cerevisiae wt2 strain growth inhibition, active compounds read high
Summary of the method: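 Values express reduction in yeast growth under compound treatment, referenced to vehicle-treated cells.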

[13] = NCI Yeast Anticancer Drug Screen. Data for the mlh1 strain (AID 171);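 also: 0% = growth of vehicle-treated control cultures of the same strain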; settings: S. cerevisiae mlh1 strain growth inhibition, active compounds read high
Summary of the method: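 Steps: expose the defined-mutant yeast strain to compound; expose a parallel culture to vehicle; measure growth; express compound effect as inhibition relative to the vehicle culture.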

[14] = NCI Yeast Anticancer Drug Screen. Data for the sgs1 strain (AID 173);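 also: 0% = growth of vehicle-only control cultures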; settings: S. cerevisiae sgs1 mutant, active compounds read high
Summary of the method: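 Treat defined-mutant yeast with compound; measure growth; calculate inhibition relative to vehicle-treated cells.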

[15] = NCI Yeast Anticancer Drug Screen. Data for the mlh1 rad18 strain (AID 175); settings: S. cerevisiae mlh1 rad18 strain growth inhibition, active compounds read high
Summary of the method: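 Test agents were incubated with a yeast strain of defined genotype (DNA damage repair defect). Inhibition of growth was derived by comparison with vehicle-exposed cultures.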

[16] = NCI Yeast Anticancer Drug Screen. Data for the rad18 strain (AID 177); settings: S. cerevisiae rad18 mutant growth inhibition, active compounds read high
Summary of the method: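 A genetically defined yeast mutant impaired in DNA damage repair was treated with test compounds, then its growth was measured against cultures receiving vehicle alone.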

[17] = at 5.0 µM (retest, dose inferred, filed as 0.5)
[18] = at 50.0 µM (retest, dose inferred, filed as 5.0)

Measured: growth inhibition

CCCCOc1ccc2nc(C)cc(N=[N+]=[N-])c2c1
active: [1]; at 100.0 µM 86% | [4]; at 100.0 µM 90% | [5]; at 100.0 µM 92% | [6]; at 100.0 µM 79% | [7]; at 100.0 µM 98% | [8]; at 50.0 µM 91.2% | [10]; [18] 70% | [11]; at 100.0 µM 87% | [12]; at 100.0 µM 93% | [13]; at 100.0 µM 97% | [14]; at 100.0 µM 96% | [15]; [18] 93% | [15]; at 50.0 µM 74.2% | [16]; at 100.0 µM 96%
inactive: [1]; at 1.2 µM 8% | [1]; at 3.7 µM 9% | [1]; at 11.0 µM 14% | [1]; at 33.0 µM 20% | [2]; at 1.2 µM 11% | [2]; at 3.7 µM 10% | [2]; at 11.0 µM 11% | [2]; at 33.0 µM 15% | [2]; at 100.0 µM 69% | [3]; at 1.2 µM -1% | [3]; at 3.7 µM -3% | [3]; at 11.0 µM 0% | [3]; at 33.0 µM 10% | [3]; at 100.0 µM 45% | [4]; at 1.2 µM 6% | [4]; at 3.7 µM 7% | [4]; at 11.0 µM 12% | [4]; at 33.0 µM 32% | [5]; at 1.2 µM 4% | [5]; at 3.7 µM -4% | [5]; [17] 19% | [5]; at 11.0 µM -1% | [5]; at 33.0 µM 33% | [5]; [18] 49% | [5]; at 50.0 µM 19.7% | [6]; at 1.2 µM 11% | [6]; at 3.7 µM 8% | [6]; [17] 7% | [6]; at 11.0 µM 14% | [6]; at 33.0 µM 28% | [6]; [18] -1% | [6]; at 50.0 µM 23.8% | [7]; at 1.2 µM 7% | [7]; at 3.7 µM 5% | [7]; at 11.0 µM 11% | [7]; at 33.0 µM 48% | [8]; [17] 12% | [8]; [18] -13% | [9]; at 1.2 µM 7% | [9]; at 3.7 µM 6% | [9]; at 11.0 µM 12% | [9]; at 33.0 µM 28% | [9]; at 100.0 µM 64% | [10]; [17] 6% | [10]; at 50.0 µM 40.8% | [11]; at 1.2 µM 11% | [11]; at 3.7 µM 9% | [11]; [17] 5% | [11]; at 11.0 µM 12% | [11]; at 33.0 µM 31% | [11]; [18] 33% | [11]; at 50.0 µM 37% | [12]; at 1.2 µM 7% | [12]; at 3.7 µM 6% | [12]; at 11.0 µM 10% | [12]; at 33.0 µM 33% | [13]; at 1.2 µM 7% | [13]; at 3.7 µM 10% | [13]; at 11.0 µM 13% | [13]; at 33.0 µM 38% | [14]; at 1.2 µM 12% | [14]; at 3.7 µM 13% | [14]; at 11.0 µM 15% | [14]; at 33.0 µM 41% | [15]; [17] 8% | [16]; at 1.2 µM 16% | [16]; at 3.7 µM 19% | [16]; at 11.0 µM 23% | [16]; at 33.0 µM 51%

— PubChem BioAssay (NCI)
